Structures are written as SMILES. Records with an inconclusive call do not appear. A call without a number means that no potency is given here. Calls of active or inactive are those of the source. Calls follow the shape of the dose curve; as a rule, active = well fitted curve in the direction sought with a large enough effect; inconclusive = small, poorly fitted or top-dose-only effect, or another doubt; inactive = no such curve, though single readings can be large; an effect the other way counts as inactive or inconclusive.

System in one assay: not listed separately
The experiment in a line: Primary fluorescence-based thiol-reactive (MSTI) qHTS assay for identification of artifact compounds. (AID 1845221). Also: nearly all actives have a fitted effect of over 65% in size. Also: potency is read from the fitted curve at half-maximal effect.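 As to activity change, negative = thiol reactive: thiol-reactive compounds lower the probe fluorescence signal.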 The conditions noted are these: MSTI thiol-reactivity probe, 1 h; series mostly up to 53.8 µM. The method, boiled down:
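First, 4 uM MSTI in 2% DMSO/PBS pH 7.4 was dispensed; next, compounds were added; then plates sat 1 h at room temperature without light. Finally, emission at 598 nm was recorded.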
Background: In qHTS, concentration-response curves come from the screen itself.
As to `CN(C)[C@@H]1C(=O)C(C(N)=O)=C(O)[C@@]2(O)C(=O)C3=C(O)c4c(O)ccc(Cl)c4[C@@](C)(O)C3C[C@@H]12` (some centres undefined), the Potency was 1680 nM (active).

As to `CC(C)[C@H](NC(=O)c1nn(Cc2ccc(F)cc2)c2ccccc12)C(N)=O`, the Potency entry is “inactive”.

On to `C=C1C(=O)CC2OC2(C)CC2OC(=O)C(=C)C2C(O)C1OC(=O)/C(C)=C\C` (centres undefined), for which the Potency entry is “inactive”.

Consider `CC12CCC3C(C1)c1c(cc(O)c(C(=O)c4ccccc4)c1OC3(C)C)O2` (centres undefined), for which the Potency result is “inactive”.

For the compound `C#C[C@]1(O)CC[C@H]2[C@@H]3CC[C@H]4Cc5nc6nc7ccccc7n6cc5C[C@]4(C)[C@H]3CC[C@@]21C`, the Potency result was “inactive”.

`CC(C)[C@H]1OC(=O)[C@H](Cc2ccccc2)N(C)C(=O)[C@@H](C(C)C)OC(=O)[C@H](Cc2ccccc2)N(C)C(=O)[C@@H](C(C)C)OC(=O)[C@H](Cc2ccccc2)N(C)C1=O`: the Potency entry was “inactive”.

Consider `COc1cc(O)c2c(c1)CCC[C@@H](O)[C@H](O)C(=O)/C=C\C[C@H](C)OC2=O`, for which the Potency entry is “inactive”.

For `CCCCCCC1C(=O)O[C@H](C)[C@H](NC(=O)c2cccc(NC=O)c2O)C(=O)O[C@@H](C)[C@@H]1OC(=O)CC(C)C` (some centres undefined), the Potency was 1890 nM (active).

Turning to `C=C(C)C(=O)O[C@H]1[C@@H]2[C@H](C)C(=O)O[C@@H]2C[C@@H](C)[C@@H]2C=CC(=O)[C@]21C`, the Potency result was “inactive”.

On to `CCN1C[C@]2(COC)CC[C@H](O)[C@@]34C5C[C@@H]6[C@@H](OC)C[C@@](OC(C)=O)(C5[C@@H]6OC(C)=O)[C@H]([C@H](OC)C23)[C@@H]14` (some centres undefined), for which the Potency entry is “inactive”.

For `C[C@]12CC[C@H](O)C[C@@]1(O)CC[C@@H]1[C@@H]2CC[C@]2(C)[C@@H](c3ccc(=O)oc3)CC[C@]12O`, the Potency result was “inactive”.

On to `CC(=O)O[C@H]1C[C@]2(O)[C@@H]3CC[C@@H]4C[C@@H](O)CC[C@]4(C)[C@H]3CC[C@]2(C)[C@H]1c1ccc(=O)oc1`, for which the Potency result is “inactive”.

As to `CCCCCn1cc(C(=O)Oc2cccc3cccnc23)c2ccccc21`, the Potency entry is “inactive”.

Turning to `CN=C(NS(=O)(=O)c1ccc(Cl)cc1)N1C[C@H](c2ccccc2)C(c2ccc(Cl)cc2)=N1`, the Potency result was “inactive”.

In the case of `COC1CC(O[C@H]2CC[C@@]3(C)C(CCC4C3CC[C@]3(C)C(C5=CC(=O)OC5)CCC43O)C2)OC(C)C1OC1OC(COC2OC(CO)C(O)C(O)C2O)C(O)C(O)C1O` (some centres undefined), the activity change, negative = thiol reactive is 0.284% [at 11.5 µM] (inactive).

`C=C(C)[C@@]12O[C@@H]1[C@@]1(C)C(=CC2=O)CC[C@@H](OC(C)=O)[C@@H]1C`: the Potency result was “inactive”.

Take `CN(Cc1cccc(-c2ccncc2)c1)C(=O)Oc1ccc(-c2ccc(C(N)=O)cc2)cc1`: the Potency result was “inactive”.

For `CC1=CC2OC3CC(O)[C@](C)([C@@]2(C)C(O)C1=O)[C@]31CO1` (some centres undefined), the Potency result was “inactive”.

In the case of `CN(C(=O)C(c1ccccc1)c1ccccc1)[C@H](CN1CC[C@H](O)C1)c1ccccc1`, the Potency entry is “inactive”.

`Cc1ccc2c(c1)[C@H]1CN(C)CC[C@H]1N2C(=O)CSc1nnnn1-c1ccc(Cl)cc1`: the Potency result is “inactive”.

Turning to `CCCN(CCC)[C@@H]1CCc2ccc3[nH]c(C#N)cc3c2C1`, the Potency result was “inactive”.

`C[C@]12CC[C@H](O)C[C@@H]1CC[C@@H]1[C@@H]2CC[C@]2(C)[C@@H](C3=CC(=O)OC3)CC[C@]12O`: the Potency entry was “inactive”.

As to `CC1=CC(=O)[C@@H](O)[C@@]2(C)C1C[C@H]1OC(=O)[C@H](O)[C@@]3(O)[C@@H](C)[C@@H](O)[C@H](O)C2[C@@]13C` (some centres undefined), the Potency result is “inactive”.

Consider `c1ccc([C@@H]2C[C@H]2NC2CCNCC2)cc1`, for which the Potency entry was “inactive”.

Regarding `CC(=O)OC[C@]12[C@H](OC(C)=O)C(=O)[C@@H]3[C@@H](O)[C@@]14O[C@@]3(C)COC(=O)c1cccnc1[C@@H](C)[C@H](C)C(=O)O[C@@H]([C@H](OC(C)=O)[C@@H]2OC(C)=O)[C@]4(C)O`, the Potency result is “inactive”.

As for `COc1ccc2c(c1)c(CCN(C)C)cn2S(=O)(=O)c1ccccc1`, the Potency result is “inactive”.

A further assay deals with Nanoluciferase (engineered Oplophorus gracilirostris luciferase). Put plainly: Primary Nanoluciferase (NLuc) qHTS assay for identification of artifact compounds. (AID 1845222). The following applies: NLuc-conditioned medium, Nano-Glo luminescence, 5 min; series mostly up to 54.1 µM. The method, boiled down:
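Luminescence read-out of secreted NLuc in S16 cell conditioned medium (1:55); compounds tested with 15 min RT preincubation, then Nano-Glo substrate 1:100, 5 min. % inhibition vs no-enzyme and DMSO controls, 4-parameter Hill fit.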
As to `CN(C)[C@@H]1C(=O)C(C(N)=O)=C(O)[C@@]2(O)C(=O)C3=C(O)c4c(O)ccc(Cl)c4[C@@](C)(O)C3C[C@@H]12` (some centres undefined), the Potency result is “inactive”.

In the case of `CC(C)[C@H](NC(=O)c1nn(Cc2ccc(F)cc2)c2ccccc12)C(N)=O`, the Potency entry is “inactive”.

Take `COC1CCCC(C)OC(=O)Cc2cc(O)cc(O)c2C(=O)C1` (centres undefined): the Potency result was “inactive”.

Consider `CN1CCCCC1Cn1cc(C(=O)c2cc([N+](=O)[O-])ccc2I)c2ccccc21` (centres undefined), for which the Potency entry is “inactive”.

As for `C=C1C(=O)CC2OC2(C)CC2OC(=O)C(=C)C2C(O)C1OC(=O)/C(C)=C\C` (centres undefined), the Potency result was “inactive”.

For `CC12CCC3C(C1)c1c(cc(O)c(C(=O)c4ccccc4)c1OC3(C)C)O2` (centres undefined), the Potency entry was “inactive”.

Regarding `CN1C(=O)[C@@H](Cc2c[nH]c3ccccc23)N=C(c2ccccc2F)c2ccccc21`, the Potency entry is “inactive”.

For `C#C[C@]1(O)CC[C@H]2[C@@H]3CC[C@H]4Cc5nc6nc7ccccc7n6cc5C[C@]4(C)[C@H]3CC[C@@]21C`, the Potency entry was “inactive”.

On to `CC(C)[C@H]1OC(=O)[C@H](Cc2ccccc2)N(C)C(=O)[C@@H](C(C)C)OC(=O)[C@H](Cc2ccccc2)N(C)C(=O)[C@@H](C(C)C)OC(=O)[C@H](Cc2ccccc2)N(C)C1=O`, for which the Potency result is “inactive”.

Consider `CCC1C2CC3C4N(C)c5ccccc5C45CC(C2C5O)N3C1O` (centres undefined), for which the Potency entry is “inactive”.

For the compound `COc1cc(O)c2c(c1)CCC[C@@H](O)[C@H](O)C(=O)/C=C\C[C@H](C)OC2=O`, the Potency entry is “inactive”.

Regarding `CCCCCCC1C(=O)O[C@H](C)[C@H](NC(=O)c2cccc(NC=O)c2O)C(=O)O[C@@H](C)[C@@H]1OC(=O)CC(C)C` (some centres undefined), the Potency result was “inactive”.

Consider `C[C@@H]1O[C@@H](OC2CCC3(C=O)C(CCC4C3CCC3(C)C(C5=CC(=O)OC5)C(O)CC43O)C2)[C@H](O)[C@H](O)[C@H]1O[C@@H]1O[C@H](CO)[C@@H](O)[C@H](O)[C@H]1O` (some centres undefined), for which the Potency result is “inactive”.

`C=C(C)C(=O)O[C@H]1[C@@H]2[C@H](C)C(=O)O[C@@H]2C[C@@H](C)[C@@H]2C=CC(=O)[C@]21C`: the Potency result was “inactive”.

Take `CCN1C[C@]2(COC)CC[C@H](O)[C@@]34C5C[C@@H]6[C@@H](OC)C[C@@](OC(C)=O)(C5[C@@H]6OC(C)=O)[C@H]([C@H](OC)C23)[C@@H]14` (some centres undefined): the Potency result is “inactive”.

Turning to `C[C@]12CC[C@H](O)C[C@@]1(O)CC[C@@H]1[C@@H]2CC[C@]2(C)[C@@H](c3ccc(=O)oc3)CC[C@]12O`, the Potency result was “inactive”.

Take `CN1C(=O)N(c2ccc(C#N)c(C(F)(F)F)c2)C(=O)[C@@]1(CO)c1ccccc1`: the Potency entry was “inactive”.

Regarding `CC(=O)O[C@H]1C[C@]2(O)[C@@H]3CC[C@@H]4C[C@@H](O)CC[C@]4(C)[C@H]3CC[C@]2(C)[C@H]1c1ccc(=O)oc1`, the Potency result is “inactive”.

Turning to `CCCCCn1cc(C(=O)Oc2cccc3cccnc23)c2ccccc21`, the Potency result was “inactive”.

As for `CN=C(NS(=O)(=O)c1ccc(Cl)cc1)N1C[C@H](c2ccccc2)C(c2ccc(Cl)cc2)=N1`, the Potency result is “inactive”.

In the case of `COC1CC(O[C@H]2CC[C@@]3(C)C(CCC4C3CC[C@]3(C)C(C5=CC(=O)OC5)CCC43O)C2)OC(C)C1OC1OC(COC2OC(CO)C(O)C(O)C2O)C(O)C(O)C1O` (some centres undefined), the activity, negative = inhibition is 0.592% [at 11.6 µM] (inactive).

Turning to `C=C(C)[C@@]12O[C@@H]1[C@@]1(C)C(=CC2=O)CC[C@@H](OC(C)=O)[C@@H]1C`, the Potency result is “inactive”.

Take `CN1Cc2c(ccc3c2OCO3)[C@@H]2[C@H]1c1cc3c(cc1C[C@@H]2O)OCO3`: the Potency entry was “inactive”.

Turning to `CN(Cc1cccc(-c2ccncc2)c1)C(=O)Oc1ccc(-c2ccc(C(N)=O)cc2)cc1`, the Potency result was “inactive”.

As for `CC1=CC2OC3CC(O)[C@](C)([C@@]2(C)C(O)C1=O)[C@]31CO1` (some centres undefined), the Potency result was “inactive”.

Turning to `CC[C@H](O)[C@@H](C)[C@H]1O[C@@H]1C[C@H](C)/C=C/C=C(\C)[C@H]1OC(=O)C[C@H](O)CC[C@@](C)(O)[C@@H](OC(C)=O)/C=C/[C@@H]1C`, the Potency entry was “inactive”.

On to `CN(C(=O)C(c1ccccc1)c1ccccc1)[C@H](CN1CC[C@H](O)C1)c1ccccc1`, for which the Potency result is “inactive”.

Regarding `COC(=O)C12C(=O)C(C)(O)C(=O)C1(C)C(C)=CC1C34CCC(OC3=O)C(C)(C)C4CCC12C` (centres undefined), the Potency entry is “inactive”.

As for `CCOc1ccc(Oc2ccc(OCc3cc(F)ccc3F)cc2)c(N)c1`, the Potency entry was “inactive”.

Regarding `Cc1ccc2c(c1)[C@H]1CN(C)CC[C@H]1N2C(=O)CSc1nnnn1-c1ccc(Cl)cc1`, the Potency entry is “inactive”.

Consider `C=C1C2(C)CC3C(C)(O)C4=CC(=O)OC(C)(C)C4=CCC3(C)C13C(=O)OC(C)C3(O)C2=O` (centres undefined), for which the Potency entry was “inactive”.

With `Fc1cc(F)c2c(c1)C1C=CCC1C(c1cccnc1)N2` (centres undefined), the Potency result was “inactive”.

`CCCN(CCC)[C@@H]1CCc2ccc3[nH]c(C#N)cc3c2C1`: the Potency result is “inactive”.

As to `C[C@]12CC[C@H](O)C[C@@H]1CC[C@@H]1[C@@H]2CC[C@]2(C)[C@@H](C3=CC(=O)OC3)CC[C@]12O`, the Potency result was “inactive”.

`CC1=CC(=O)[C@@H](O)[C@@]2(C)C1C[C@H]1OC(=O)[C@H](O)[C@@]3(O)[C@@H](C)[C@@H](O)[C@H](O)C2[C@@]13C` (some centres undefined): the Potency result is “inactive”.

Consider `CC(=O)OC[C@]12[C@H](OC(C)=O)C(=O)[C@@H]3[C@@H](O)[C@@]14O[C@@]3(C)COC(=O)c1cccnc1[C@@H](C)[C@H](C)C(=O)O[C@@H]([C@H](OC(C)=O)[C@@H]2OC(C)=O)[C@]4(C)O`, for which the Potency entry was “inactive”.

Turning to `Cc1c(N[C@@H](c2nnc(-c3ccc(C#N)cc3)o2)[C@H](C)O)ccc(C#N)c1Cl`, the Potency result is “inactive”.

Turning to `COc1ccc2c(c1)c(CCN(C)C)cn2S(=O)(=O)c1ccccc1`, the Potency entry was “inactive”.

These data come from PubChem BioAssay (NCATS).
